This is a sample that favours compounds with a hit; in the whole collection about 1.3% have one here.
RTF Ca sens act – increases calcium sensitivity of human cardiac regulated thin filaments; activation, % at 7.2 µM; 0.24% of 340,000 active; AID 493008; IANBD-labeled TnC RTF fluorescence at EC20 calcium; 0% EC20 calcium, 100% full calcium;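 active = activation above the mean over all tested compounds plus 3 SD, cut at about 30% in these data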;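 also: rise in fluorescence read as greater calcium sensitivity of cardiac thin filaments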
CRFBP-R2 block – blocks CRF-induced signaling of the CRF-BP/CRF-R2 complex; 0.59% of 350,000 active; HEK293 CRF-R2/CRF-BP, CRF-induced calcium fluorescence; inhibition, % at 11.8 µM;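 active = inhibition of the ligand-induced calcium signal above about 50% at the single tested concentration, limit read from the data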
Cardiac RTF inh – cardiac RTF calcium desensitization; AID 493244; P19429+P45379; IANBD-labeled cardiac RTF, Ca2+ fluorescence; inhibition, % at 7.15 µM; 0.12% of 340,000 active;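 active = inhibition above the mean inhibition of all tested compounds plus 3 SD, cut at about 17% in these data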;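 also: assay run at fixed EC70 calcium of 1.6 mM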
CRFBP-R2 agonist – CRF-BP/CRF-R2 complex agonism. HEK293 CRF-R2/CRF-BP, calcium dye fluorescence (FLIPR); percent of saturating CRF peptide response. activation, % at 13.2 µM. 0.46% of 350,000 active. AID 588473;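 active = activation of at least 50%, plus an integration ratio under a set limit after plate pattern correction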;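 also: plate controls were neutral control wells without compound for no effect and CRF at EC100 for full effect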
Numbers without * were called inactive; · = no result given.

SMILES | RTF Ca sens act | CRFBP-R2 block | Cardiac RTF inh | CRFBP-R2 agonist
COc1ccc(NC(=O)CN(C)C(=O)C2=COCCO2)cc1 | 11.4 | 106.9* | -5.5 | 2.2
CCOC(=O)c1sc(NC(=O)c2cc(-c3ccccc3)nc3ccccc23)c(C#N)c1C | -4.2 | 34.8 | -10.1 | 53.1*
O=C(CCc1ccccc1)Nc1cc(C(=O)O)cc(C(=O)O)c1 | -0.3 | 4.8 | 0.7 | 0.4
O=C(COC(=O)[C@H](Cc1ccccc1)NC(=O)c1ccco1)NCc1ccccc1 | 2.4 | -72.0 | -14.1 | 78.8*
Cc1cc(O)c(CN(C)C)c2c1C(=O)/C(=C/c1ccco1)O2 | 35.9* | -5.5 | -35.0 | 15.5
Cn1cccc1/C=N/n1c(-c2ccco2)n[nH]c1=S | -0.1 | -7.3 | -9.0 | 2.1
O=C(NC1CC1)c1ccc(-n2cccc2)cc1 | 2.0 | 6.2 | -9.3 | 3.1
CN(C)S(=O)(=O)c1ccc(C(=O)OCC(=O)Nc2ccc(OC(F)F)cc2)cc1 | -1.6 | 96.0* | -0.1 | 3.4
Cc1c(C(=O)N2CCOCC2)sc(NC(=O)CCl)c1C#N | 0.1 | 9.7 | -30.1 | -1.1
O=C(CCC(=O)c1cccs1)NCc1ccccc1Cl | 1.6 | -4.3 | -0.2 | 1.2
O=C(c1cccc(S(=O)(=O)N2CCOCC2)c1)N(Cc1ccc(F)cc1)Cc1ccco1 | 2.7 | 55.2* | 2.5 | -1.0
COc1ccc(C2CC(c3ccccc3C(F)(F)F)=NN2c2ccc(S(N)(=O)=O)cc2)cc1 (stereo not given) | -2.0 | 58.8* | -4.6 | 5.3
CCOC(=O)c1ccc(NC(=S)N2CCSC2c2ccc(Cl)cc2)cc1 (stereo not given) | -6.8 | -105.6 | 4.7 | 120.4*
CSCCC(NC(=O)c1ccco1)C(=O)N1CC=C(c2ccccc2)CC1 (stereo not given) | 2.6 | -81.4 | -2.3 | 53.3*
Cc1cc(C)n(C(=O)CNC(=O)c2ccc(Cl)cc2Cl)n1 | -1.6 | 0.8 | -5.8 | 0.2
COc1ccccc1N1CCN(C2CCCCC2NS(=O)(=O)c2ccccc2)CC1 (stereo not given) | 1.4 | -7.9 | -0.8 | -0.4
Cc1ccc(S(=O)(=O)N2CC(C)N(C(=O)N3CCOCC3)C2C)cc1 (stereo not given) | -3.3 | 7.4 | 16.7 | 0.5
NC(=O)c1cccc(S(=O)(=O)N2CC(c3ccccc3)CC2=O)c1 (stereo not given) | 0.9 | 3.1 | -1.9 | -1.2
CCN(CC)c1ccc(C=NCCc2ccc(S(N)(=O)=O)cc2)cc1 | 5.0 | -12.3 | -3.5 | 1.8
CC(C)CCOP(=O)(c1ccc(N(C)C)cc1)C(Nc1ccccc1)c1ccc(N(C)C)cc1 (stereo not given) | -8.4 | 110.6* | -1.8 | 7.6
O=c1[nH]ncc2c3ccccc3n(Cc3ccc(F)cc3)c12 | -1.9 | -63.9 | 2.2 | 2.1
Cn1c(-c2c(N)n(CCCc3ccccc3)c3nc4ccccc4nc23)nc2ccccc21 | 8.7 | -29.7 | -5.4 | 10.4
CC(C)(C)OC(=O)N1CCN(c2ccc(CNC(=O)c3ccc(Cl)cc3)cc2)CC1 | -1.0 | 50.1* | -5.3 | 1.6
CC(Sc1nnc(C2CC2)n1C1CC1)C(=O)Nc1ccccc1C#N (stereo not given) | -3.6 | 3.3 | 3.5 | -1.2
CC(C)(C)c1ccc(/C=C(\C#N)C(=O)NC2CC2)cc1 | · | -32.7 | · | 0.2
SMILES | RTF Ca sens act | CRFBP-R2 block | Cardiac RTF inh | CRFBP-R2 agonist
CN(CCCOc1ccccc1Br)Cc1ccccc1 | 2.0 | -18.6 | 1.0 | -0.2
COc1cc(OC)cc(C(=O)NC2CC3CCC(C2)N3Cc2ccco2)c1 (stereo not given) | -3.9 | 58.2* | -0.5 | -0.5
COc1coc(C(O)C[N+](=O)[O-])cc1=O (stereo not given) | -0.6 | 0.6 | -6.5 | -1.1
CC(=O)Nc1ccccc1C(=O)N1CCN(Cc2ccc3c(c2)OCO3)CC1 | 1.7 | -0.6 | -5.4 | 0.9
CCCCCCc1cc2cc(S(=O)(=O)c3ccc(Cl)cc3)c(=O)oc2cc1O | 5.5 | -7.1 | -4.9 | 43.8
CC1=Nc2ccccc2/C1=C/c1c(N)n2c(S(=O)(=O)CC(C)C)nsc2nc1=O | -0.1 | 60.6* | 5.7 | -1.8
Cc1ccc2c(c1)c(/C=C/c1cc[n+](C)cc1)c(C)n2C | 241.1* | -72.7 | -286.0 | 52.6*
CC(/C=C1\SC(=S)N(NS(=O)(=O)c2ccc(C)cc2)C1=O)=C\c1ccccc1 | -12.0 | -9.2 | 11.3 | -2.2
O=C1CC(c2ccccc2)CN1S(=O)(=O)c1ccccc1 (stereo not given) | -3.4 | 65.2* | -15.8 | -2.4
Cc1ccnc(N/C=C(\C#N)c2nc(-c3cccc(Br)c3)cs2)c1 | 95.4* | -249.8 | -156.4 | 236.8*
CC(C)CSC1=NSC2=NC(=O)/C(=C\c3ccccc3)C(=N)N12 | -2.3 | 30.8 | -4.7 | 26.8
COC(=O)c1ccc(/C(O)=C(\C#N)c2nc3ccccc3s2)cc1 | 10.4 | 51.0* | -5.4 | 43.0
Cc1cccc(C(=O)NC(=S)Nc2ccccc2C(=O)O)c1 | 1.6 | -9.9 | -4.5 | -2.2
O=C(Nc1scc(-c2ccc(Br)cc2)c1C(=O)O)c1ccccc1F | 0.4 | 56.4* | -3.8 | -0.2
Cc1ccccc1C(=O)NNC(=O)C1CC(=O)N(c2ccc3c(c2)OCCO3)C1 (stereo not given) | 0.1 | 5.1 | -10.8 | -1.5
CCOc1ccc(NC(=S)Nc2ccc(OC)cc2)cc1 | 0.9 | 4.3 | -11.7 | 0.3
Nc1ncnc2c1cnn2C1CCCCC1 | -4.9 | -2.3 | 2.6 | 0.2
CCC(=O)NNC(=O)Cc1c(C)n(C(=O)c2ccc(Cl)cc2)c2ccc(OC)cc12 | 2.8 | 3.3 | 2.9 | -0.6
CC(NC(=O)CN1c2cccc3cccc(c23)S1(=O)=O)c1ccccc1 (stereo not given) | · | -5.0 | · | 2.2
CN(C)C(=O)COC(=O)[C@H](Cc1ccccc1)NC(=O)c1ccco1 | 9.4 | -41.7 | -10.1 | 106.6*
COCCn1c(SCc2cccc(F)c2)nc2cc(C(=O)OC)ccc2c1=O | -2.2 | -13.9 | 3.2 | 0.1
COc1ccc(N/C=C2\C(=O)CCc3c2oc2cc(Cl)c(O)c(Cl)c32)cc1 | 100.5* | 9.4 | -27.6 | 8.8
CCOc1ccc(C2C(C#N)=C(N)SC(N)=C2C#N)cc1OCC | 41.7* | -27.9 | -49.8 | 7.3
FC(F)(F)c1cnc(NNC(=S)Nc2ccc(Cl)cc2)c(Cl)c1 | 5.3 | 38.5 | -8.7 | 51.9*
CCN(C(=O)Cn1cnc2c1c(=O)n(C)c(=O)n2C)C1CCS(=O)(=O)C1 (stereo not given) | -2.5 | -0.2 | 0.1 | -1.2
O=C(O)C1CCN(S(=O)(=O)c2ccc3[nH]ccc3c2)CC1 | · | -4.0 | · | -0.5
COc1ccc(C)cc1S(=O)(=O)n1cnc2ccccc21 | -1.9 | 0.9 | -4.8 | -2.6
Cc1cc(C)cc(C(=O)Nc2cccnc2Cl)c1 | -4.2 | 68.0* | -7.2 | 1.7

Screening results from PubChem.
